Measurements taken from PubChem BioAssay (NCI).
The panel holds about 83,000 compounds, 20% with a hit somewhere; the sample as a whole holds those more often.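 Step 1: grow cells in 96-well plates. Step 2: add test compound at a single concentration. Step 3: incubate 48 h. Step 4: record percent growth.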 Active and inactive are the calls of the source. The calls were made as follows: active = growth percent below 10; inactive = the rest.

tested on: SW-620 colon; assay: NCI-60 one-dose screen, 48 h (100 = growth as untreated, 0 = no growth, -100 = all killed); settings: 10 µM unless noted

Question: CCOC(=O)c1ccc(NC(=O)NC2=NCCS2)cc1 was tested. Which growth did it give?
Answer: 77.8% (inactive)

Question: Which growth does the source give for CC(C)COC(=O)NC(C)(C)C here?
Answer: 99.4% (inactive)

Question: For Cn1c(=O)c2[nH]c(Cc3ccc4c(c3)OCO4)nc2n(C)c1=O, which growth is on record?
Answer: 99.8% (inactive)

Question: How did the growth turn out when Nc1nc(N)c2c(n1)NC(c1sc(Cl)nc1Cl)CC(c1ccc3c(c1)OCO3)=N2 (configuration not stated) was run?
Answer: 13.2% (inactive)

Question: Which growth does the source give for Cc1ccccc1N1C(c2ccccc2)=NNC12C=CC(=O)c1c(O)cccc12 (configuration not stated) here?
Answer: 98.6% (inactive)

Question: Nc1nc(N)c2c(n1)NC(c1sc(Cl)nc1Cl)CC(c1ccccc1)=N2 (configuration not stated) was tested. Which growth did it give?
Answer: 19.3% (inactive)

Question: C=C1NC(=O)C(C(C)CC)NC(=O)C2CSCC(NC(=O)CCC(=O)O)C(=O)NC(Cc3ccccc3)C(=O)NC(C)C(=O)NC(CC(C)CC)C(=O)NC(C(=O)NC(Cc3ccccc3)C(=O)N3CCCC3C(=O)N2)C(C)OC(=O)C(CO)NC(=O)C(C(O)COC)N(C)C(=O)C(C(C)C)NC(=O)C(CC(C)CC)NC1=O (configuration not stated) was tested. Which growth did it give?
Answer: 21.2% [6 µM] (inactive)

Question: Which growth does the source give for Cc1nc2c(-c3cnc(N)nc3)nc(N3CCOCC3)nc2n1C(C)C here?
Answer: 11.3% (inactive)

Question: How did the growth turn out when C=CC[C@]1(O)CC[C@H]2[C@@H]3CCc4cc(O)ccc4[C@H]3CC[C@@]21C was run?
Answer: 92% (inactive)

Question: For COS(=O)(=O)CCN(CCOS(C)(=O)=O)S(C)(=O)=O, which growth is on record?
Answer: 107% (inactive)

Question: Which growth does the source give for Cc1nc2ccc(Nc3nc(NCCN4CCOCC4)nc(Nc4ccc(F)cc4)n3)cc2n1Cc1ccccc1 here?
Answer: 42.4% (inactive)

Question: For COC1CC(N)C2OC(c3ccccc3)OCC2O1 (configuration not stated), which growth is on record?
Answer: 99.6% (inactive)

Question: How did the growth turn out when COc1ccc2[nH]cc(C(c3ccc(Cl)cc3)N3CCCC3)c2c1 (configuration not stated) was run?
Answer: 112% (inactive)

Question: For CCOP(=O)(O)OP(=O)(O)OCC, which growth is on record?
Answer: 103% (inactive)

Question: Which growth does the source give for COc1cccc(/C=N/N=C(N)N)c1 here?
Answer: 98% (inactive)

Question: Which growth does the source give for COc1ccc(C2CC(c3ccc(Nc4ccnc5cc(Cl)ccc45)cc3)=NN2c2ccccc2)cc1 (configuration not stated) here?
Answer: 96.3% (inactive)

Question: CC1=C(O)C(=O)C(c2c(C)cc(C)c(Br)c2C)=C(O)C1=O was tested. Which growth did it give?
Answer: 85.5% (inactive)

Question: FC(F)(F)C1=NNC(c2ccc3ccccc3c2)=NN1 was tested. Which growth did it give?
Answer: 97.9% (inactive)

Question: How did the growth turn out when NC(N)=N/N=C\c1ccc(OCc2ccccc2)cc1 was run?
Answer: 73.9% (inactive)

Question: With COc1ccc(NC(=O)C2c3ccccc3C(=O)N(CC(C)C)C2c2cccs2)cc1 (configuration not stated) as the compound, how does the growth read?
Answer: 92% (inactive)

Question: Which growth does the source give for NC(N)=N/N=C\c1cccc(OCc2ccccc2)c1 here?
Answer: 36% (inactive)

Question: CS(=O)(=O)Nc1cc(-c2cc3ncc(C#N)c(Nc4ccc(Oc5ccccc5)c(Cl)c4)c3s2)cnc1Cl was tested. Which growth did it give?
Answer: 48% (inactive)

Question: For Cc1ccc(NC(=O)c2nc(S(C)(=O)=O)oc2-c2ccc(F)cc2)cc1Nc1ccc2ncn(C)c(=O)c2c1, which growth is on record?
Answer: -6.67% (active)

Question: How did the growth turn out when CC(=O)[C@H]1CC[C@H]2[C@@H]3CC[C@H]4CC=CC[C@]4(C)[C@H]3CC[C@]12C was run?
Answer: 101% (inactive)

Question: With COc1cccc(NC(=O)[C@H](C(C)C)n2c(=O)[nH]c3ccccc3c2=O)c1 as the compound, how does the growth read?
Answer: 103% (inactive)

Question: Which growth does the source give for CC(C)N1CCN(c2ccncc2S(=O)(=O)N2CCN(C)CC2)CC1 here?
Answer: 105% (inactive)

Question: [O-]/[N+](=C\c1ccccc1)CC1(O)CCCCC1 was tested. Which growth did it give?
Answer: 94.2% (inactive)

Question: With CCc1ccc(-c2ccc(NC3CCCCCC3)nn2)cc1S(N)(=O)=O as the compound, how does the growth read?
Answer: 98.8% (inactive)

Question: Which growth does the source give for C[C@@H]1C[C@H](N)C[C@H](c2ccncc2NC(=O)c2ccc(F)c(-c3c(F)cccc3F)n2)C1 here?
Answer: 45.5% (inactive)

Question: COC(=O)C(CCC(=O)CCl)N1C(=O)c2ccccc2C1=O (configuration not stated) was tested. Which growth did it give?
Answer: 32.9% (inactive)

Question: CCCCCCCCCCCCCCC(C(=O)OCC)C(=O)OCC was tested. Which growth did it give?
Answer: 107% (inactive)

Question: Which growth does the source give for O=C(Nc1ccc2[nH]c3ccccc3c2c1)c1ccccc1Cl here?
Answer: 28.2% (inactive)

Question: O=C(CS)OCC(COC(=O)CS)(COC(=O)CS)COC(=O)CS was tested. Which growth did it give?
Answer: 107% (inactive)

Question: Which growth does the source give for C#CC[C@@H]1C[C@]2(C)[C@H]3CC=C4[C@H]5[C@@H](C)[C@H](C)CC[C@]5(C(=O)NCCCCN)CC[C@@]4(C)[C@]3(C)CC[C@H]2C(C)(C)[C@H]1OC(C)=O here?
Answer: 20.1% (inactive)

Question: With CC(=O)N1N=C(c2ccc(C)cc2)CC1c1cn(-c2ccccc2)nc1-c1cccc(Nc2ccnc3cc(Cl)ccc23)c1 (configuration not stated) as the compound, how does the growth read?
Answer: 27.2% (inactive)

Question: For CCN(CC)CCC(CNc1ccnc2cc(Cl)ccc12)c1ccc(O)cc1 (configuration not stated), which growth is on record?
Answer: 51.2% (inactive)

Question: For CNC(=O)c1ccccc1Sc1ccc2c(/C=C/c3ccccn3)n[nH]c2c1, which growth is on record?
Answer: 17.8% (inactive)
